This passage reports Potency results from PubChem BioAssay (NCATS).

Common to all, as to assay: qHTS profiling for inhibitors of Plasmodium falciparum proliferation (AID 504749); further: nearly all actives have a fitted effect of over 60% in size
Common to all, as to details: P. falciparum in erythrocytes, SYBR Green DNA, 72 h; series mostly up to 28.7 µM

One assay relates to N140. The procedure, abridged:
(§1)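 SYBR Green fluorescence (ex 485 nm, em 535 nm) reports parasite DNA after 72 h compound exposure of infected red cells at 0.3% parasitemia, 2.5% hematocrit; signal normalized to 0.29 uM artemisinin and vehicle wells.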

Another assay deals with P93_24. The procedure, abridged:
as §1

Another assay concerns P94_40. The procedure, abridged: as §1
The test system of the next assay is PAD. The gist of the method: as §1
In a further assay the test system is PC15. The gist of the method: as §1
For a further assay, the system named is PC26. The gist of the method: as §1
The test system of the next assay is PC49. The procedure, abridged: as §1
Another assay concerns SC27B. The procedure, abridged:
as §1

A further assay concerns TAB109. The gist of the method:
as §1

Another assay relates to TAB113. The gist of the method:
as §1

Inconclusive results are not listed. The source made the active and inactive calls. The call rests on the fitted dose curve; in most records, active means well fitted inhibition curve with a large enough effect; inconclusive means small, poorly fitted or top-dose-only effect; inactive means flat fitted curve, though single readings scatter.
Potency means the concentration at half of the fitted maximal effect.

In the case of `COc1ncnc(NS(=O)(=O)c2ccc(N)cc2)c1OC`, the Potency entry with N140, in the assay with P93_24, in the assay with P94_40, in the assay on PAD, with PC15 and in the assay on PC26 was “inactive” throughout. In addition, the Potency result with PC49, in the assay with SC27B, with TAB109 and with TAB113 was “inactive” in each case.

As for `Cc1nnc(NS(=O)(=O)c2ccc(N)cc2)s1`, the Potency entry in the assay with N140, in the assay with P93_24, with P94_40, with PC15, in the assay on PC26 and in the assay with PC49 was “inactive” in each case. Moreover, the Potency entry in the assay with SC27B, with TAB109 and in the assay on TAB113 was “inactive” throughout.

For the compound `COc1cccc(N(C)C(=S)Oc2ccc3c(c2)CCCC3)n1`, the Potency entry in the assay with N140, in the assay on P93_24, in the assay on PAD, with PC15, with PC26 and with PC49 was “inactive” throughout. For the same compound, the Potency result in the assay on SC27B and in the assay on TAB109 was “inactive” each time.

Consider `CC(N)C12CC3CC(CC(C3)C1)C2` (stereo not given), for which the Potency result in the assay with PAD, in the assay with PC15, in the assay on PC26 and with PC49 was “inactive” in each case.

For `CC1=CC(=O)c2ccccc2C1=O`, the Potency result in the assay with N140, in the assay on P93_24, in the assay on P94_40, in the assay with PAD, in the assay with PC26 and with PC49 was “inactive” throughout. The Potency result in the assay with SC27B, in the assay with TAB109 and in the assay on TAB113 was “inactive” in each case.

For `COc1cc(NS(=O)(=O)c2ccc(N)cc2)nc(OC)n1`, the Potency result in the assay with N140, with P93_24, with P94_40, in the assay on PAD, in the assay on PC15 and with PC49 was “inactive” in each case. In addition, the Potency result in the assay with SC27B, in the assay on TAB109 and in the assay with TAB113 was “inactive” in each case.

On to `CCn1cc(C(=O)O)c(=O)c2cc(F)c(N3CCNCC3)nc21`, for which the Potency entry in the assay with N140, in the assay with P94_40, in the assay on PAD, in the assay with PC15, in the assay with PC26 and in the assay on PC49 was “inactive” in each case. Also, the Potency result in the assay on SC27B and in the assay on TAB113 was “inactive” in each case.

Consider `CCOC(=O)c1ccc(OC(=O)CCCCCN=C(N)N)cc1`, for which the Potency entry in the assay on P94_40, in the assay with PC49 and in the assay on SC27B was “inactive” throughout.

`CCCc1nc(C)c2c(=O)[nH]c(-c3cc(S(=O)(=O)N4CCN(CC)CC4)ccc3OCC)nn12`: the Potency in the assay with P93_24 is 8.91 µM (active). Moreover, the Potency result in the assay on P94_40, in the assay with PC26, in the assay with TAB109 and with TAB113 was “inactive” throughout.

`CNC(=O)c1cc(Oc2ccc(NC(=O)Nc3ccc(Cl)c(C(F)(F)F)c3)cc2)ccn1`: the Potency is 5.01 µM (active) in the assay on N140; 10 µM (active) in the assay with P93_24; 2.24 µM (active) with PAD; 7.08 µM (active) in the assay with PC15; 3.38 µM (active) in the assay with PC26; 8.91 µM (active) in the assay with PC49. Further, the Potency was 5.01 µM (active) in the assay on SC27B and 11.2 µM (active) in the assay on TAB113.

As for `CC(C)(C)C(=O)OCOP(=O)(COCCn1cnc2c(N)ncnc21)OCOC(=O)C(C)(C)C`, the Potency result with PAD, in the assay with PC49 and in the assay on SC27B was “inactive” each time.

For the compound `CN1CCCC(n2nc(Cc3ccc(Cl)cc3)c3ccccc3c2=O)CC1` (stereo not given), the Potency result in the assay with P94_40 and with PC49 was “inactive” in each case.

Turning to `COc1cnc(NS(=O)(=O)c2ccc(N)cc2)nc1`, the Potency entry in the assay on N140, in the assay with P94_40, in the assay with PAD, in the assay on PC15, with PC26 and in the assay on PC49 was “inactive” in each case. Besides, the Potency result with SC27B, in the assay with TAB109 and in the assay with TAB113 was “inactive” in each case.

For the compound `CCn1cc(C(=O)O)c(=O)c2cc(F)c(N3CCN(C)CC3)cc21`, the Potency result in the assay with N140, with PAD, with PC15, in the assay on PC26 and in the assay with PC49 was “inactive” throughout.

For the compound `CCOc1cc(N)c(Cl)cc1C(=O)NCC1CN(Cc2ccc(F)cc2)CCO1` (stereo not given), the Potency in the assay with P93_24 is 6.31 µM (active); with P94_40, 11.2 µM (active); in the assay on PAD, 11.2 µM (active); in the assay with SC27B, 8.91 µM (active); with TAB109, 10 µM (active); in the assay on TAB113 it was 14.1 µM (active).

With `COc1cc2c(Nc3ccc(Br)cc3F)ncnc2cc1OCC1CCN(C)CC1`, the Potency in the assay on N140 is 2.51 µM (active); in the assay with P93_24, 2 µM (active); in the assay with P94_40 it was 2.82 µM (active); in the assay with PAD, 2.24 µM (active); in the assay on PC15, 7.08 µM (active); with SC27B, 2.82 µM (active). Also, the Potency with TAB109 and in the assay on TAB113 was 2.24 µM (active) each time.

Turning to `CCOC(=O)c1ccc(C#Cc2ccc3c(c2)C(C)(C)CCS3)nc1`, the Potency entry in the assay with N140, in the assay with P93_24, in the assay on P94_40, in the assay with PAD, with PC15 and in the assay on PC49 was “inactive” in each case. Moreover, the Potency result with SC27B is “inactive”.

In the case of `CC(C)OC(=O)C(C(=O)OC(C)C)=C1SC=CS1`, the Potency entry in the assay on N140, in the assay with P93_24, with PAD, in the assay on PC15, in the assay on PC26 and in the assay on PC49 was “inactive” throughout. The Potency result in the assay on SC27B, in the assay on TAB109 and in the assay with TAB113 was “inactive” throughout.

As for `O=c1oc2c(O)c(O)cc3c(=O)oc4c(O)c(O)cc1c4c23`, the Potency in the assay with PC15 is 6.31 µM (active). The Potency result in the assay with PC49 is “inactive”.

In the case of `CN1CCN(c2c(F)cc3c(=O)c(C(=O)O)cn4c3c2OCN4C)CC1`, the Potency result in the assay with N140, in the assay with P94_40, in the assay with PAD, in the assay with PC15, in the assay on PC26 and with PC49 was “inactive” throughout. Further, the Potency result in the assay on SC27B, in the assay on TAB109 and with TAB113 was “inactive” in each case.

`CCCCOc1ccc(CC(=O)NO)cc1`: the Potency in the assay on N140 was 3.98 µM (active); in the assay on P93_24, 1.58 µM (active); in the assay on P94_40, 2 µM (active); in the assay with PAD, 1.41 µM (active); with TAB109 it was 2.24 µM (active). Also, the Potency entry in the assay with PC15 and with PC49 was “inactive” in each case.

With `Cc1oc(=O)oc1CN1CCN(c2cc3c(cc2F)c(=O)c(C(=O)O)c2n3C(C)S2)CC1` (stereo not given), the Potency was 5.01 µM (active) in the assay on P93_24; 7.94 µM (active) with P94_40; 8.91 µM (active) with SC27B; 4.47 µM (active) in the assay with TAB109; 7.94 µM (active) in the assay on TAB113. Also, the Potency result in the assay on PC49 is “inactive”.

Regarding `COC(=O)Nc1nc2ccc(C(=O)c3ccccc3)cc2[nH]1`, the Potency entry in the assay with N140, in the assay with P93_24, with P94_40, in the assay on PAD, with PC15 and with PC49 was “inactive” throughout. For the same compound, the Potency result in the assay on SC27B, in the assay on TAB109 and in the assay with TAB113 was “inactive” each time.

Regarding `CCOC(=O)[C@H](CCc1ccccc1)N[C@H]1CS[C@H](c2cccs2)CN(CC(=O)O)C1=O`, the Potency result in the assay with PC15, with PC26, in the assay with PC49, in the assay on TAB109 and in the assay on TAB113 was “inactive” each time.

Take `Nc1ccc(S(=O)(=O)Nc2ccccn2)cc1`: the Potency entry in the assay with N140, in the assay on PAD, in the assay with PC15, in the assay with PC26, in the assay with PC49 and with SC27B was “inactive” throughout. Besides, the Potency result in the assay with TAB109 and with TAB113 was “inactive” throughout.

For the compound `O=C(O)c1cn(C2CC2)c2cc(N3CCNCC3)c(F)cc2c1=O`, the Potency result with PAD, in the assay on PC15, in the assay with PC49, with SC27B and in the assay on TAB113 was “inactive” each time. Besides, the Potency in the assay with TAB109 was 2.24 µM (active).

For `CCn1cc(C(=O)O)c(=O)c2cc(F)c(N3CCNCC3)cc21`, the Potency result with PAD, in the assay on PC15, with PC26, with PC49, in the assay with SC27B and in the assay with TAB113 was “inactive” throughout.

On to `Oc1c(Cl)cc(Cl)c2cccnc12`, for which the Potency with N140 is 12.6 µM (active); with P94_40, 11.2 µM (active). The Potency result in the assay with PC15, in the assay with PC26 and with PC49 was “inactive” in each case.

For `CN(Cc1cc(Br)cc(Br)c1N)C1CCCCC1`, the Potency result with N140, with PAD, in the assay with PC15, in the assay with PC26, with PC49 and in the assay on SC27B was “inactive” in each case. For the same compound, the Potency result with TAB109 and in the assay with TAB113 was “inactive” throughout.

In the case of `N[C@@H](Cc1ccc(O)c(O)c1)C(=O)O`, the Potency result with PC26 is “inactive”.

As to `CCCCCCNC(=O)n1cc(F)c(=O)[nH]c1=O`, the Potency with PAD was 10 µM (active).
